# “And” between values parts separate entries of the source, which are not always exact repeats. Identical values can stand only once. Results filed as inconclusive are left out. A structure can be active in one record and inactive in another. The source made the active and inactive calls. Rule for the calls: active = hit-call score of the fitted dose curve at least 0.9, where 1 is the maximum; inconclusive = response in the unintended direction; inactive = score below 0.9.
# Legend:
# [1] = ATG_XTT_Cytotoxicity: Cytotoxicity Assessment in the Attagene TRANS-FACTORIAL HepG2 Assay (AID 2283584)
# In short: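 Viability endpoint from XTT after 24 h chemical exposure of reporter-transfected human HepG2 liver cells; signal loss fitted relative to DMSO negative control.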
# [2] = TOX21_p53_BLA_p2_viability: Viability Assessment in the Tox21 HCT-116 p53 Agonism Beta-lactamase Assay, Phase 2 (AID 2283591);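 note: compound exposure lasted 16 h at 37 °C; actives lower the ATP signal meaning cytotoxicity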
# In short: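 HCT116 p53-bla cells, 4000/well, dosed after 5 h plating (217-fold dilution of DMSO stocks) and incubated 16 h at 37C. Viability taken as cellular ATP by CellTiter-Glo luminescence after 30 min RT; signal loss marks cytotoxicity.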
# [3] = biological target: Cellular tumor antigen p53 (Homo sapiens) (UniProt P04637); test: TOX21_p53_BLA_p2_ratio: Tox21 HCT-116 p53 Agonism Beta-lactamase Assay, Ratio, Phase 2 (AID 2283592)
# In short: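 Gain-of-signal p53 agonism was scored from the beta-lactamase FRET ratio (460/530 nm, 405 nm excitation) in HCT116 cells treated 16 h at 37C, 5% CO2, with DMSO serving as negative control and baseline.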
# [4] = biological target: Cellular tumor antigen p53 (Homo sapiens) (UniProt P04637); test: TOX21_p53_BLA_p3_ratio: Tox21 HCT-116 p53 Agonism Beta-lactamase Assay, Ratio, Phase 3 (AID 2283596)
# In short: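 HCT116 p53-bla cells (4000/well) given compound in DMSO (217-fold dilution) after 5 h, incubated 16 h at 37C. CCF4-AM substrate 2 h at room temperature; 460/530 nm emission ratio, gain fitted against DMSO.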
# [5] = biological target: Cellular tumor antigen p53 (Homo sapiens) (UniProt P04637); test: TOX21_p53_BLA_p4_ratio: Tox21 HCT-116 p53 Agonism Beta-lactamase Assay, Ratio, Phase 4 (AID 2283601)
# In short: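 HCT-116 p53 beta-lactamase reporter cells (4000/well) preincubated 5 h, then compound (217-fold dilution of DMSO stock) for 16 h at 37C. CCF4-AM substrate added 2 h at room temperature; 460/530 nm emission ratio fitted upward versus DMSO.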
# [6] = TOX21_p53_BLA_p3_viability: Viability Assessment in the Tox21 HCT-116 p53 Agonism Beta-lactamase Assay, Phase 3 (AID 2283593);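 note: cells exposed to compound for 16 h before reading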
# In short: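 HCT116 cells, 4000/well, dosed 5 h after plating by pin transfer (217-fold dilution from DMSO stock) and incubated 16 h at 37C, 5% CO2. Viability read as ATP luminescence with CellTiter-Glo after 30 min at room temperature.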
# [7] = TOX21_p53_BLA_p4_viability: Viability Assessment in the Tox21 HCT-116 p53 Agonism Beta-lactamase Assay, Phase 4 (AID 2283597);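 note: hits lower the luminescence signal meaning cytotoxicity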
# In short: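 Following a 16 h exposure at 37C, the treated HCT116 wells were first read for the FRET ratio. They were then lysed with CellTiter-Glo, and ATP luminescence was recorded after 30 min at room temperature.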
# [8] = biological target: Cellular tumor antigen p53 (Homo sapiens) (UniProt P04637); test: TOX21_p53_BLA_p5_ratio: Tox21 HCT-116 p53 Agonism Beta-lactamase Assay, Ratio, Phase 5 (AID 2283599)
# In short: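 HCT-116 p53-bla cells (4000/well) plated 5 h, dosed with compound (217-fold DMSO dilution) for 16 h at 37 C; CCF4-AM substrate 2 h at room temperature. Activity is the 460/530 nm emission ratio (405 nm excitation), fitted in gain-of-signal direction versus DMSO.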
# [9] = TOX21_p53_BLA_p5_viability: Viability Assessment in the Tox21 HCT-116 p53 Agonism Beta-lactamase Assay, Phase 5 (AID 2283600)
# In short: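 After the 460/530 nm beta-lactamase measurement, the wells received an ATP-detection luciferase reagent; signal was read 30 min later at RT. Compound treatment lasted 16 h on cells pre-incubated 5 h post-seeding.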
# Sequence of Cellular tumor antigen p53 (Homo sapiens) (P04637 whole entry, looked up): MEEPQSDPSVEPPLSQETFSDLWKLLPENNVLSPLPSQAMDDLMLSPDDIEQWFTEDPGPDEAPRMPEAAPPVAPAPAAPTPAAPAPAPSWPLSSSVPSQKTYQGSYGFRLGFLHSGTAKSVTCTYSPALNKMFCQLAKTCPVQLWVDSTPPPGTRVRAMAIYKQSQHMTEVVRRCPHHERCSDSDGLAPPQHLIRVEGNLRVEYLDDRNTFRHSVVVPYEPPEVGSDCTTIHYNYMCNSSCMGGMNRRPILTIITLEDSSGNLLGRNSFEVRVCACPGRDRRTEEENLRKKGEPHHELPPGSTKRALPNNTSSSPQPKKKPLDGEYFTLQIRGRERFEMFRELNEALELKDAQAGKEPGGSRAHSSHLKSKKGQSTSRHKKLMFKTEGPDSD
smiles,measurement,setting,value
CCCCC(CC)CO[N+](=O)[O-] (stereo not drawn),outcome,[1],inactive
same,outcome,[2],inactive
same,outcome,[3],inactive
same,outcome,[4],inactive
same,outcome,[5],inactive
Oc1ccc(-c2ccccc2)cc1,outcome,[1],inactive
same,outcome,[2],inactive
same,outcome,[3],inactive
same,outcome,[6],inactive
same,outcome,[4],inactive
same,outcome,[7],inactive
same,outcome,[8],inactive
same,outcome,[9],inactive
same,outcome,[5],inactive
CC(C)CCCCCCOC(=O)c1ccccc1C(=O)OCCCCCCC(C)C,outcome,[1],inactive
same,outcome,[2],inactive
same,outcome,[3],inactive
same,outcome,[7],inactive
O=C(CCl)CCl,outcome,[1],inactive
same,outcome,[2],inactive
same,outcome,[4],inactive
same,outcome,[7],inactive
same,outcome,[8],inactive
same,outcome,[9],inactive
same,outcome,[5],inactive
ClC1=C(Cl)[C@]2(Cl)[C@H]3[C@H]([C@H]4C=C[C@H]3C4)[C@@]1(Cl)C2(Cl)Cl,outcome,[1],inactive
same,outcome,[2],inactive
same,outcome,[3],inactive
same,outcome,[7],inactive
same,outcome,[8],inactive
same,outcome,[9],inactive
same,outcome,[5],inactive
CC(=O)OC(c1ccccc1)C(Cl)(Cl)Cl (stereo not drawn),outcome,[1],inactive
same,outcome,[2],inactive
same,outcome,[3],inactive
same,outcome,[4],inactive
same,outcome,[7],inactive
same,outcome,[8],inactive
same,outcome,[5],inactive
Nc1ncc([N+](=O)[O-])s1,outcome,[1],inactive
same,outcome,[2],inactive
same,outcome,[3],inactive
same,outcome,[6],inactive
same,outcome,[4],inactive
same,outcome,[8],inactive
same,outcome,[9],inactive
same,outcome,[5],inactive
CCC(=O)c1ccccc1,outcome,[1],inactive
same,outcome,[2],inactive
same,outcome,[3],inactive
same,outcome,[7],inactive
same,outcome,[8],inactive
same,outcome,[9],inactive
Cc1cc(=O)[nH]o1,outcome,[1],inactive
same,outcome,[2],inactive
same,outcome,[3],inactive
same,outcome,[8],inactive
same,outcome,[9],inactive
ClCc1ccccn1,outcome,[1],inactive
same,outcome,[2],inactive
same,outcome,[3],inactive
same,outcome,[7],inactive
same,outcome,[8],inactive
same,outcome,[9],inactive
same,outcome,[5],inactive
CCOC(=O)Nc1cccc(OC(=O)Nc2ccccc2)c1,outcome,[1],inactive
same,outcome,[2],inactive
same,outcome,[3],inactive
same,outcome,[7],inactive
same,outcome,[9],inactive
CC(=O)c1cc(C(C)(C)C)cc2c1CCC2(C)C,outcome,[1],inactive
same,outcome,[2],inactive
same,outcome,[3],inactive
same,outcome,[4],inactive
same,outcome,[8],inactive
same,outcome,[9],inactive
same,outcome,[5],inactive
COP(=O)(OC)OC,outcome,[1],inactive
same,outcome,[2],inactive
same,outcome,[3],inactive
same,outcome,[4],inactive
same,outcome,[7],inactive
same,outcome,[8],inactive
same,outcome,[9],inactive
same,outcome,[5],inactive
CCCCCCCCCl,outcome,[1],inactive
same,outcome,[2],inactive
same,outcome,[3],inactive
same,outcome,[4],inactive
same,outcome,[7],inactive
same,outcome,[8],inactive
same,outcome,[9],inactive
same,outcome,[5],inactive
C(=NC1CCCCC1)=NC1CCCCC1,outcome,[1],inactive
same,outcome,[2],inactive
same,outcome,[3],inactive
same,AC50,[4],16.2 µM (active)
same,outcome,[4],inactive
same,outcome,[8],inactive
same,outcome,[9],inactive
same,outcome,[5],inactive
C[C@H]1O[C@@H](O[C@H]2[C@@H](O)C[C@H](O[C@H]3[C@@H](O)C[C@H](O[C@H]4CC[C@@]5(C)[C@H](CC[C@@H]6[C@@H]5CC[C@]5(C)[C@@H](C7=CC(=O)OC7)CC[C@]65O)C4)O[C@@H]3C)O[C@@H]2C)C[C@H](O)[C@@H]1O,outcome,[1],inactive
same,AC50,[2],35.6 nM (active) and 51.1 nM (active)
same,outcome,[3],inactive
same,outcome,[4],inactive
same,AC50,[7],40.5 nM (active) and 66.7 nM (active)
same,outcome,[8],inactive
same,AC50,[9],0.028 µM (active)
same,outcome,[9],inactive
same,outcome,[5],inactive
N#Cc1ccccn1,outcome,[1],inactive
same,outcome,[2],inactive
same,outcome,[3],inactive
same,outcome,[4],inactive
same,outcome,[7],inactive
same,outcome,[8],inactive
same,outcome,[9],inactive
same,outcome,[5],inactive
Nc1cccc(Cl)c1,outcome,[1],inactive
same,outcome,[2],inactive
same,outcome,[3],inactive
same,outcome,[4],inactive
same,outcome,[7],inactive
same,outcome,[8],inactive
same,outcome,[9],inactive
same,outcome,[5],inactive
CC(C)OC(=O)Nc1ccccc1,outcome,[1],inactive
same,outcome,[2],inactive
same,outcome,[3],inactive
same,outcome,[4],inactive
same,outcome,[8],inactive
same,outcome,[5],inactive
BrCCBr,outcome,[1],inactive
same,outcome,[2],inactive
same,outcome,[3],inactive
same,outcome,[6],inactive
same,outcome,[4],inactive
same,outcome,[9],inactive
same,outcome,[5],inactive
CCOC(=O)CP(=O)(OCC)OCC,outcome,[1],inactive
same,outcome,[3],inactive
same,outcome,[6],inactive
same,outcome,[4],inactive
same,outcome,[5],inactive
c1cc[c]([Hg][c]2ccccc2)cc1,outcome,[2],inactive
same,AC50,[3],15.2 µM (active)
same,outcome,[4],inactive
same,AC50,[7],79.3 µM (active)
same,outcome,[8],inactive
CC(C#N)CCC#N (stereo not drawn),outcome,[1],inactive
same,outcome,[2],inactive
same,outcome,[4],inactive
same,outcome,[7],inactive
same,outcome,[8],inactive
same,outcome,[9],inactive
same,outcome,[5],inactive
C=C(C)C#N,outcome,[1],inactive
same,outcome,[3],inactive
same,outcome,[4],inactive
same,outcome,[7],inactive
same,outcome,[8],inactive
same,outcome,[9],inactive
same,outcome,[5],inactive

# Reference: PubChem BioAssay (EPA / NIEHS)
